# Bioassay records as filed in PubChem BioAssay.
# Shown are actives, neighbours in structure and some others; about 18% of the full set was active somewhere.
# RORgamma inh – qHTS for inhibitors of ROR gamma transcriptional activity | Nuclear receptor ROR-gamma (Mus musculus), P51450 | Drosophila S2 Gal4-RORgamma UAS-luciferase reporter, 20 h | Potency, µM (titrated, usually from 53.6 µM), for inactives: top-dose activity change, negative = inhibition, actives largely listed as inhibitors | 310,000 tested, 5.4% active; further: potency means the concentration at half of the fitted maximal effect; nearly all actives have a fitted effect of over 60% in size
# Target sequence (P51450 whole entry, looked up, the tested form may be a part): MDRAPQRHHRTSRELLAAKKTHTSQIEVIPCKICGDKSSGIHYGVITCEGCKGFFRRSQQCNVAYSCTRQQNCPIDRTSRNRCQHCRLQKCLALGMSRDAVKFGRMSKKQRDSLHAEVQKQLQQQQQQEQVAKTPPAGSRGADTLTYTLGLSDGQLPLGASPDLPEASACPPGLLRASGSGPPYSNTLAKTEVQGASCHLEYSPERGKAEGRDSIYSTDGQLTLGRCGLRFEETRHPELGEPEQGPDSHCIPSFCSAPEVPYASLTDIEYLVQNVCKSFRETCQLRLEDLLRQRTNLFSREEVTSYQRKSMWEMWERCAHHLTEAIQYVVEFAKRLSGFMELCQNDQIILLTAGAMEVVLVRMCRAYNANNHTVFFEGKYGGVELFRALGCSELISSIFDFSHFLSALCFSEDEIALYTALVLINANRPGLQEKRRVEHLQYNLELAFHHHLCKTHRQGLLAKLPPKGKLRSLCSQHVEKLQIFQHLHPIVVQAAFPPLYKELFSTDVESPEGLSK
#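 Schneider cells (Drosophila), stable Gal4 DBD–ROR gamma + UAS-luc; 1 hr cmpd preincubation; Cu2+ induction 700 uM final; 20 hr ambient; luminescence.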
# Gal4-VP16 FLuc – VP16 counterscreen qHTS for inhibitors of ROR gamma transcriptional activity; Drosophila S2 Gal4-VP16 UAS-luciferase, luminescence, 20 h; Potency, µM (series often up to 53.6 µM), inactives show top-dose activity, negative = inhibition, usual class: inhibitors; AID 2546, 2010; 310,000 tested, 3.5% active;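 further: Gal4-VP16 expression switched on by copper sulfate through the metallothionein promoter; potency means the concentration at half of the fitted maximal effect; nearly all actives have a fitted effect of over 50% in size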
# IL-1B inflam inh – qHTS for Inhibitors of Inflammasome Signaling: IL-1-beta AlphaLISA Primary Screen | THP-1 LPS/ATP IL-1B secretion, AlphaLISA, 16 h; active compounds read low | activity change, % at 57.5 µM | 360,000 tested, 4.7% active | AID 743279, 2014; in the data active means activity change below about -50%; inconclusive means mostly about -30% to -49%
#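 THP-1 cells pretreated 1 hr with compounds (up to 57.5 uM final), then stimulated with LPS (250 ng/mL final) plus ATP (1.25 mM final); secreted IL-1B measured by AlphaLISA after 16 hr, decreased signal indicating inhibition.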
# TDP1 cell CPT – qHTS for Inhibitors of human tyrosyl-DNA phosphodiesterase 1 (TDP1): qHTS in cells in presence of CPT | chicken DT40 Tdp1-/-;hTDP1 cells + 20 nM CPT, ATP luminescence, 48 h | Potency, µM (series often up to 46.2 µM), for the others: top-dose activity change, negative = growth inhibition, hits mostly inhibitors | 420,000 tested, 12% active | AID 686979, 2013; further: potency means the concentration at half of the fitted maximal effect; nearly all actives have a fitted effect of over 55% in size
#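 Chicken DT40 Tdp1-/- cells complemented with human TDP1, 400 cells/well, exposed to compounds plus 20 nM camptothecin for at least 48 h at 37 C; viability read as ATP content by CellTiter-Glo luminescence.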
# LDHA inh – qHTS assay for inhibitors of human lactate dehydrogenase; L-lactate dehydrogenase A chain (Homo sapiens), P00338; purified LDHA, NADH/diaphorase-resazurin fluorescence; active compounds read low; activity change, % (values are at about 110 or 230 µM); 480,000 tested, 0.15% active; in the data active means activity change below about -30%; inconclusive means mostly about -25% to -30%;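 further: plate controls were DMSO wells for no effect and wells without enzyme for full effect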
#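 Human LDH5 at 2 nM final in Tris HCl pH 7.4 with 0.06 mM NADH and 0.2 mM pyruvate, reacted 5 minutes at room temperature. Remaining NADH coupled via diaphorase/resazurin; resorufin fluorescence read at 0 and 20 minutes, normalized to enzyme-free and DMSO wells.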
# DT40 TDP1 no CPT – qHTS for Inhibitors of human tyrosyl-DNA phosphodiesterase 1 (TDP1): qHTS in cells in absence of CPT | AID 686978, 2013 | DT40 Tdp1-/- hTDP1 cells, no CPT, ATP luminescence, 48 h | 420,000 tested, 15% active | Potency, µM (highest dose often 46.2 µM), for inactives: top-dose activity change, negative = growth inhibition, hits mostly inhibitors; further: potency means the concentration at half of the fitted maximal effect; nearly all actives have a fitted effect of over 55% in size
#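 Seeded 400 DT40-hTDP1 cells/well (vehicle DMSO, no 20 nM CPT); pinned compounds; ≥48 hr at 37 °C; CellTiter-Glo luminescence as viability measure.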
# * hit, by the source's call; ? = inconclusive; . = no result shown; ! = a repeat was not active; [ ] = dose if it differs, or a comment. Unless noted, the call rests on the fitted dose curve; in most records, active means well fitted curve in the direction sought with a large enough effect; inconclusive means small, poorly fitted or top-dose-only effect, or another doubt; inactive means no such curve, though single readings can be large; an effect the other way counts as inactive or inconclusive. Unless noted, on the % scale 0 is the no-effect control and ±100 the full control effect.
SMILES,RORgamma inh,Gal4-VP16 FLuc,IL-1B inflam inh,TDP1 cell CPT,LDHA inh,DT40 TDP1 no CPT
COc1ccc([C@@H]2[C@@H](C(N)=O)C2(C#N)C#N)cc1,.,.,.,.,3,.
Cc1ccc(Cl)cc1NC(=S)N(Cc1ccco1)C(C)c1cccs1 (configuration not stated),3.5µM*,7.1µM*,-21,?,-2,?
CCCn1c(=O)c2c(ncn2C)n(CCC)c1=O,.,.,-4,?,-9,3.7µM*
COC(=O)c1cc(=O)nc(NN=C2c3ccccc3-c3ccccc32)s1,.,.,0,23µM*,-3,?
CCOc1ccc(-c2nnc3ccc(SCC(=O)Nc4cc(C)on4)nn23)cc1,0%,7%,1,3%,-13,-13%
CCOc1cc(N2CCOCC2)c(OCC)cc1NC(=O)[C@H](C)N1C(=O)C2CC=CCC2C1=O (some centres not stated),-2%,4%,28,-3%,5,12µM*
Cc1nnc(NC(=O)c2csc(NC3CC3)n2)s1,.,.,.,.,13,.
CCOC(=O)c1cccc(NC(=O)C2CCN(S(=O)(=O)c3c(C)noc3/C=C/c3ccc(C)cc3)CC2)c1,.,.,.,21µM*,4,12µM*
COn1c(SCC(N)=O)nc2ccccc2c1=O,2%,8%,22,0%,-5,3%
CCCCCN1C(C(=O)c2ccccc2)=C(NC(C)=O)c2ccccc2S1(=O)=O,.,.,.,16µM*,-5,18µM*
COc1ccc(C(=O)N=c2sc3c(C)ccc(OC)c3n2C)cc1OC,-24%,9%,-27,5.2µM*,-3,5.8µM*
Cc1cc(OCC(=O)Nc2ccncc2)c(C)cc1Br,?,13µM*,-13,?,2,-17%
O=C(O)c1cc(O)c2c(c1)C(=O)c1cc(O)cc(O)c1C2=O,6.3µM*!,?,-24,13µM*!,0,15µM*!
CCCCNCc1cc(Br)c(OCC(=O)NCc2ccccc2)c(OC)c1,3%,4%,-26,-19%,-2,?
COc1cccc(C(=O)NCCSc2c(C)[nH]c3ccccc23)c1OC,39%,-4%,-22,?,-10,?
COc1ccc(NS(=O)(=O)c2ccc3nc(COc4cccc5ccccc45)[nH]c3c2)cc1,?,-8%,-16,16µM*,7,21µM*
CC1CCC2(CCc3cc4c5c(c(=O)oc4cc3O2)CCC5)CC1 (configuration not stated),.,.,.,.,6,.
CCCOc1cccc(OCC(=O)Nc2nc3ccccc3[nH]2)c1,10µM*,?,10,?,0,?
Cc1cc(NC(=O)Nc2cccc(Cl)c2)n(-c2ccccn2)n1,-1%,-8%,-73*,?,-8,18µM*
CC(C)CS(=O)(=O)c1oc(-c2ccc(F)cc2)nc1S(=O)(=O)c1ccccc1,.,.,.,0.41µM*,-4,0.46µM*
COc1ccc(NS(=O)(=O)c2ccc3nc(COc4ccc5ccccc5c4)[nH]c3c2)cc1,-13%,-18%,-67*,18µM*,4,?
Cc1nc(-c2cccc(NC(=O)C3CCCCC3)c2)cs1,1%,-8%,-5,?,1,-24%
CCc1nc2c(OCC(=O)C(C)(C)C)cccn2c1N(C)C(=O)C(C)C,.,.,19,?,0,-15%
C=CC(=O)N1C/C(=C/c2ccc(F)cc2)C(=O)/C(=C\c2ccc(F)cc2)C1,.,.,-84*,0.82µM*,-6,-104%
COc1ccccc1NC(=O)Nc1cccc(NC(C)=O)c1,38%,16%,-24,-2%,-8,2%
SMILES,RORgamma inh,Gal4-VP16 FLuc,IL-1B inflam inh,TDP1 cell CPT,LDHA inh,DT40 TDP1 no CPT
Oc1ccc(-c2n[nH]c(=S)n2-c2ccc3c(c2)OCCO3)c(O)c1,?,11%,-94*,?,9,?
Cc1nc2ccccc2c2oc(C(=O)NCC3COc4ccccc4O3)cc12 (configuration not stated),?,?,45,21µM*,-3,12µM*
COc1cc(OC)c(C(=O)NNC(=S)NC2CCCCC2)cc1OC,?,-11%,-14,5%,-2,?
COc1ccc(S(=O)(=O)N2CCN(CC(=O)Nc3c(C)n[nH]c3C)CC2)cc1OC,.,.,-3,10%,-36*,2%
CCN(c1ccccc1)S(=O)(=O)c1ccc(Cl)c(NC(=O)CN(C)Cc2cccc(F)c2)c1,.,.,0,16µM*,-6,18µM*
COc1ccc(N2CCN(C(=O)CCCCCn3c(=O)[nH]c4ccsc4c3=O)CC2)cc1,19%,0%,-1,?,-3,16µM*
Cc1[nH]c2ccccc2c1C(=O)N1CCN(S(=O)(=O)c2ccccc2F)CC1,.,.,.,.,-1,.
S=C(Nc1ccccc1)Nc1cccc(Cl)c1Cl,-43%,7%,1,4%,-12,-2%
CS/C(=N\S(=O)(=O)c1ccccc1)c1ccccc1,-2%,-17%,-13,7%,-7,-28%
CCNC(=O)C1CCN(Cc2cc3ccccc3n2Cc2ccc(C)cc2)CC1,.,.,.,23µM*,-9,21µM*
CCCCn1nnnc1NCc1cccnc1,-12%[0.365 µM],.,-3,8.2µM*,2,13µM*
CCn1cc(CN2CCC(C(=O)Nc3ccc(Oc4cccnc4)cc3)CC2)c(C)n1,-9%,-5%,5,?,-8,?
Cc1cccc(Oc2ccc(NC(=O)CCC(=O)OCC(=O)c3ccc(Br)cc3)cc2)c1C,.,.,.,13µM*,-13,12µM*
CC(=O)c1cccc(NC(=O)Nc2cccc(Br)c2)c1,.,.,.,.,14,.
O=C(c1ccc(Cl)cc1)c1ccccc1C(=O)N1CCN(C(=O)CC2CCCC2)CC1,.,.,.,.,1,.
COCCn1c(CCc2ccccc2)n[nH]c1=S,11µM*,?,-3,-18%,-14,15%
